Assay results published in PubChem BioAssay (NCATS).
Records with an inconclusive call do not appear. The source made the active and inactive calls. Calls come from the whole dose curve; as a rule, active = well fitted curve in the direction sought with a large enough effect in the repeat runs; inconclusive = weak or mixed curves; inactive = no such curve, though single readings can be large; an effect the other way counts as inactive or inconclusive.

These compounds were tested against Cytochrome P450 2D6 (Homo sapiens) (UniProt P10635) (assay: Cytochrome P450 family 2 subfamily D member 6 (CYP2D6) small molecule antagonists: luciferase biochemical (cell-free) qHTS assay (AID 1645840)). Details: P450-Glo CYP2D6 enzyme, luciferin luminescence, 1 h; series mostly up to 57.4 µM.
How it was run: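 P450-Glo CYP2D6 system: proluciferin substrate converted by enzyme to luciferin, read by luminescence proportional to activity. Enzyme-substrate mix with compound 10 min at room temperature, then NADPH regeneration 1 h before detection reagent.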
Note: nearly all actives have a fitted effect of over 55% in size.
Potency is the fitted concentration of half-maximal effect.

Chain of Cytochrome P450 2D6 (Homo sapiens) (P10635 whole entry, looked up): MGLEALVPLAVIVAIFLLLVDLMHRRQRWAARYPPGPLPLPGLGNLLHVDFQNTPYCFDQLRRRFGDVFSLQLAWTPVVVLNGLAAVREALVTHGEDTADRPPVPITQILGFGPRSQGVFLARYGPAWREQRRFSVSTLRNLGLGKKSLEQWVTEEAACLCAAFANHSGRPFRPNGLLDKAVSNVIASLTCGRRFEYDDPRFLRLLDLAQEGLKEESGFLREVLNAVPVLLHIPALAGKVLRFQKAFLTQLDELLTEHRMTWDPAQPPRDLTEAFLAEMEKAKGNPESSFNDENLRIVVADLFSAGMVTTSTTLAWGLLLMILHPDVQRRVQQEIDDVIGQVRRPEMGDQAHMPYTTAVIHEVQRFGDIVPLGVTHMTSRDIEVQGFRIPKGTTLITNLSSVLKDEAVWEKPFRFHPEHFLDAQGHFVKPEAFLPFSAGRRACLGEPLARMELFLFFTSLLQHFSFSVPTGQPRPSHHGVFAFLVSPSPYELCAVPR

| Compound | Potency |
| --- | --- |
| CC1(C#N)CCN(c2c(C(=O)N3CCN(C(=O)N4CCCC4)CC3)cnc3c(F)cc(F)cc23)CC1 | inactive |
| COc1ccc(CC(=O)Nc2c(C(=O)N3CCN(c4ccccc4F)CC3)oc3ccccc23)cc1OC | inactive |
| CNS(=O)(=O)c1ccc(Cc2c(-c3cccc(-c4ccccc4)c3)[nH]n(-c3nc(C(=O)O)cs3)c2=O)cc1 | 26.8 µM (active) |
| Cc1ccc(S(=O)(=O)NC2CCC(C(C)(C)C)CC2)cc1 (stereo not drawn) | inactive |
| CCOc1ccccc1NC(=O)Nc1nnc(N2CCCC(C)C2)s1 (stereo not drawn) | inactive |
| COC(=O)Cc1ccc(NC(=O)C2=C(C)NC(Nc3nc4ccccc4o3)=NC2c2ccccc2Cl)cc1 (stereo not drawn) | inactive |
| CCOC(=O)c1ccc(Nc2nc3nonc3nc2Nc2cccc(C)c2C)cc1 | 10.7 µM (active) |
| COc1ccccc1CNC(=O)CCC1N=C2c3ccccc3N=C(SCC(=O)NCCc3ccc(OC)c(OC)c3)N2C1=O (stereo not drawn) | inactive |
| Cc1cccc(NC(=O)Cn2cc(C(=O)c3ccco3)c3ccccc32)c1C | 6.01 µM (active) |
| COc1ccc(CCNc2nc(SCc3ccccc3F)nc3ccccc23)cc1OC | 0.151 µM (active) |
| Cc1ccc(-n2ncc3c(NCCCn4ccnc4)ncnc32)cc1Cl | 3.79 µM (active) |
| COC(=O)c1c(-c2ccc(Cl)cc2)noc1N1CCN(c2ccccc2OC)CC1 | inactive |
| Cc1ccc2nc3c(cc(C#N)c(=O)n3-c3nnc(SCc4ccccc4)s3)c(=O)n2c1 | inactive |
| CCC(Sc1nc2ccccc2c2nc(CCn3cncc3C)nn12)C(=O)Nc1cccc(OC)c1 (stereo not drawn) | 12 µM (active) |
| Nc1c(-c2nc(-c3ccc4c(c3)OCO4)cs2)c2ccccn2c1C(=O)c1ccccc1 | inactive |
| Oc1c(C(c2ccc(Cl)cc2Cl)N2CCN(Cc3ccccc3)CC2)sc2nc(-c3ccco3)nn12 (stereo not drawn) | 7.56 µM (active) |
| COc1ccc(-n2nc3c(N4CCCC(C(=O)NCc5ccc(C)cc5)C4)nnc(C)c3c2C)cc1 (stereo not drawn) | 3.79 µM (active) |
| CCOC(=O)N1CCc2c(sc3c2c(=O)n(CCc2ccccc2)c(=O)n3CC(=O)Nc2cccc(C)c2)C1 | 1.07 µM (active) |
| COc1ccc(CNC(=O)Cn2c(SCC(=O)Nc3ccc(C)c(C)c3)nc3ccccc32)cc1 | inactive |
| CCc1ccc(CNC(=O)C2CCCN(c3nnc(C)c4c(C)n(-c5ccc(OC)cc5)nc34)C2)cc1 (stereo not drawn) | 7.56 µM (active) |

| Compound | Potency |
| --- | --- |
| Cc1ccc(C)c(N2CCN(C(=O)C3CCN(S(=O)(=O)c4ccc5[nH]c(=O)oc5c4)CC3)CC2)c1 | inactive |
| O=C(Cn1c(=O)n(Cc2ccco2)c(=O)c2oc3ccccc3c21)Nc1ccccc1 | 0.756 µM (active) |
| CCn1cc2nc(SCC(=O)Nc3ccc(OC)c(OC)c3)n(Cc3ccc(Cl)cc3)c(=O)c2n1 | 9.52 µM (active) |
| CCCOCc1cc(CN2CCN(c3cccc(Cl)c3)CC2)c(O)c2ncccc12 | inactive |
| Cc1ccnc(NC(c2cccc(O)c2)c2ccc3ccc(C)nc3c2O)c1 (stereo not drawn) | 13.5 µM (active) |
| Cc1cc(Cl)ccc1NC(=O)CCCn1nc(C)c2c(C)n(-c3ccccc3)nc2c1=O | inactive |
| Cc1cc(-n2c(SCc3ccccc3F)nc3[nH]ncc3c2=O)ccc1Cl | 19 µM (active) |
| Cc1cccc(NC(=O)CSc2nc3ccccc3c3nc(CCn4cncc4C)nn23)c1 | 3.01 µM (active) |
| COc1ccc(CCNC(=O)c2nc(SCc3ccccc3F)ncc2Cl)cc1OC | inactive |
| Cc1oc(-c2ccccc2F)nc1Cn1c(SCc2ccccc2F)nc2ccncc21 | 12 µM (active) |
| CCOC(=O)c1ccc(NC(=O)CCn2c(=O)c3cccn3c3cccnc32)cc1 | inactive |
| COc1ccc(-c2noc(CCCC(=O)Nc3cccc(Cl)c3C)n2)cc1 | inactive |
| COc1ccccc1NC(=O)c1oc2ccccc2c1NC(=O)c1ccccc1C(F)(F)F | inactive |
| COc1ccc(-c2nc(SCC(=O)Nc3ccc4c(c3)OCO4)c(-c3ccccc3)[nH]2)cc1 | 6.01 µM (active) |
| COc1ccc(C(=O)Nc2nc3ccccc3n2CCOc2ccc(Cl)cc2)cc1 | inactive |
| CCN1CCN(CCCNC(=O)c2cc3c(s2)-c2c(C)cccc2OC3)CC1 | 10.7 µM (active) |
| OC[C@@H](O)C(O)[C@@H](O)CO (stereo partly drawn) | inactive |
| Cc1ccc(CNC(=O)C(C)n2nc(C)c3sc4ccccc4c3c2=O)cc1 (stereo not drawn) | 13.5 µM (active) |
| COc1cccc(NC(=O)Cn2c(=O)n(CC(=O)NCc3ccc(C)cc3)c(=O)c3sccc32)c1 | 0.107 µM (active) |

These compounds were tested against Cytochrome P450 2C9 (Homo sapiens) (UniProt P11712) (assay: Cytochrome P450 family 2 subfamily C member 9 (CYP2C9) small molecule antagonists: luciferase biochemical (cell-free) qHTS assay (AID 1645842)). Details: P450-Glo CYP2C9 enzyme assay, luciferin luminescence; series mostly up to 57.4 µM.
How it was run: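 P450-Glo CYP2C9 system: proluciferin substrate with enzyme in mix containing 0.4% BSA, 10 min at room temperature, then NADPH regeneration solution added and incubated 1 h at 37C. Detection reagent stopped reaction; luminescence read after 20 min as RLU.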

Chain of Cytochrome P450 2C9 (Homo sapiens) (P11712 whole entry, looked up): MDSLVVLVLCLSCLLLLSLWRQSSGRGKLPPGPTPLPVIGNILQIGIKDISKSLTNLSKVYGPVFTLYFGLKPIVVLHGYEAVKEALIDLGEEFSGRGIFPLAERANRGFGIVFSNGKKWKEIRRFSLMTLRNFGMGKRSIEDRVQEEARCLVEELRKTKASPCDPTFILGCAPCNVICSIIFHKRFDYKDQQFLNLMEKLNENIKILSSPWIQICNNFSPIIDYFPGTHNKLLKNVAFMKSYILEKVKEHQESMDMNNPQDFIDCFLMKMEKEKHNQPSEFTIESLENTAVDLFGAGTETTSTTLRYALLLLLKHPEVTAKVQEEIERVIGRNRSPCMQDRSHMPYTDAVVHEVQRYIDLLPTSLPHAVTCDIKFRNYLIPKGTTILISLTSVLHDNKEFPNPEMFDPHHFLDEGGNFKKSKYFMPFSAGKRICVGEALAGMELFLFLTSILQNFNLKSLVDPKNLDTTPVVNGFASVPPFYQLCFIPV

| Compound | Potency |
| --- | --- |
| CC1(C#N)CCN(c2c(C(=O)N3CCN(C(=O)N4CCCC4)CC3)cnc3c(F)cc(F)cc23)CC1 | 12 µM (active) |
| COc1ccc(CC(=O)Nc2c(C(=O)N3CCN(c4ccccc4F)CC3)oc3ccccc23)cc1OC | inactive |
| CNS(=O)(=O)c1ccc(Cc2c(-c3cccc(-c4ccccc4)c3)[nH]n(-c3nc(C(=O)O)cs3)c2=O)cc1 | 21.3 µM (active) |
| Cc1ccc(S(=O)(=O)NC2CCC(C(C)(C)C)CC2)cc1 (stereo not drawn) | 2.68 µM (active) |
| CCOc1ccccc1NC(=O)Nc1nnc(N2CCCC(C)C2)s1 (stereo not drawn) | 10.7 µM (active) |
| COC(=O)Cc1ccc(NC(=O)C2=C(C)NC(Nc3nc4ccccc4o3)=NC2c2ccccc2Cl)cc1 (stereo not drawn) | 0.756 µM (active) |
| CCOC(=O)c1ccc(Nc2nc3nonc3nc2Nc2cccc(C)c2C)cc1 | inactive |
| COc1ccccc1CNC(=O)CCC1N=C2c3ccccc3N=C(SCC(=O)NCCc3ccc(OC)c(OC)c3)N2C1=O (stereo not drawn) | 0.301 µM (active) |
| Cc1cccc(NC(=O)Cn2cc(C(=O)c3ccco3)c3ccccc32)c1C | 3.01 µM (active) |
| COc1ccc(CCNc2nc(SCc3ccccc3F)nc3ccccc23)cc1OC | 0.849 µM (active) |
| Cc1ccc(-n2ncc3c(NCCCn4ccnc4)ncnc32)cc1Cl | 0.601 µM (active) |
| COC(=O)c1c(-c2ccc(Cl)cc2)noc1N1CCN(c2ccccc2OC)CC1 | inactive |
| Cc1ccc2nc3c(cc(C#N)c(=O)n3-c3nnc(SCc4ccccc4)s3)c(=O)n2c1 | 3.79 µM (active) |
| CCC(Sc1nc2ccccc2c2nc(CCn3cncc3C)nn12)C(=O)Nc1cccc(OC)c1 (stereo not drawn) | 1.9 µM (active) |
| Nc1c(-c2nc(-c3ccc4c(c3)OCO4)cs2)c2ccccn2c1C(=O)c1ccccc1 | 0.425 µM (active) |
| Oc1c(C(c2ccc(Cl)cc2Cl)N2CCN(Cc3ccccc3)CC2)sc2nc(-c3ccco3)nn12 (stereo not drawn) | 6.01 µM (active) |
| COc1ccc(-n2nc3c(N4CCCC(C(=O)NCc5ccc(C)cc5)C4)nnc(C)c3c2C)cc1 (stereo not drawn) | inactive |
| CCOC(=O)N1CCc2c(sc3c2c(=O)n(CCc2ccccc2)c(=O)n3CC(=O)Nc2cccc(C)c2)C1 | 1.69 µM (active) |
| COc1ccc(CNC(=O)Cn2c(SCC(=O)Nc3ccc(C)c(C)c3)nc3ccccc32)cc1 | 2.39 µM (active) |
| CCc1ccc(CNC(=O)C2CCCN(c3nnc(C)c4c(C)n(-c5ccc(OC)cc5)nc34)C2)cc1 (stereo not drawn) | 1.69 µM (active) |

| Compound | Potency |
| --- | --- |
| Cc1ccc(C)c(N2CCN(C(=O)C3CCN(S(=O)(=O)c4ccc5[nH]c(=O)oc5c4)CC3)CC2)c1 | 2.13 µM (active) |
| O=C(Cn1c(=O)n(Cc2ccco2)c(=O)c2oc3ccccc3c21)Nc1ccccc1 | 4.77 µM (active) |
| CCn1cc2nc(SCC(=O)Nc3ccc(OC)c(OC)c3)n(Cc3ccc(Cl)cc3)c(=O)c2n1 | 3.79 µM (active) |
| CCCOCc1cc(CN2CCN(c3cccc(Cl)c3)CC2)c(O)c2ncccc12 | 6.74 µM (active) |
| Cc1ccnc(NC(c2cccc(O)c2)c2ccc3ccc(C)nc3c2O)c1 (stereo not drawn) | 9.52 µM (active) |
| Cc1cc(Cl)ccc1NC(=O)CCCn1nc(C)c2c(C)n(-c3ccccc3)nc2c1=O | 13.5 µM (active) |
| Cc1cc(-n2c(SCc3ccccc3F)nc3[nH]ncc3c2=O)ccc1Cl | 23.9 µM (active) |
| Cc1cccc(NC(=O)CSc2nc3ccccc3c3nc(CCn4cncc4C)nn23)c1 | 1.51 µM (active) |
| COc1ccc(CCNC(=O)c2nc(SCc3ccccc3F)ncc2Cl)cc1OC | 0.379 µM (active) |
| Cc1oc(-c2ccccc2F)nc1Cn1c(SCc2ccccc2F)nc2ccncc21 | 9.52 µM (active) |
| CCOC(=O)c1ccc(NC(=O)CCn2c(=O)c3cccn3c3cccnc32)cc1 | 10.7 µM (active) |
| COc1ccc(-c2noc(CCCC(=O)Nc3cccc(Cl)c3C)n2)cc1 | 3.79 µM (active) |
| COc1ccccc1NC(=O)c1oc2ccccc2c1NC(=O)c1ccccc1C(F)(F)F | 2.68 µM (active) |
| COc1ccc(-c2nc(SCC(=O)Nc3ccc4c(c3)OCO4)c(-c3ccccc3)[nH]2)cc1 | 1.2 µM (active) |
| COc1ccc(C(=O)Nc2nc3ccccc3n2CCOc2ccc(Cl)cc2)cc1 | 26.8 µM (active) |
| CCN1CCN(CCCNC(=O)c2cc3c(s2)-c2c(C)cccc2OC3)CC1 | inactive |
| OC[C@@H](O)C(O)[C@@H](O)CO (stereo partly drawn) | inactive |
| Cc1ccc(CNC(=O)C(C)n2nc(C)c3sc4ccccc4c3c2=O)cc1 (stereo not drawn) | 2.39 µM (active) |
| COc1cccc(NC(=O)Cn2c(=O)n(CC(=O)NCc3ccc(C)cc3)c(=O)c3sccc32)c1 | 6.01 µM (active) |
